Test results reported in ChEMBL document CHEMBL4513216, “Probing the Open Global Health Chemical Diversity Library for Multistage-Active Starting Points for Next-Generation Antimalarials” (ACS Infect Dis, 2020).
Out of some 69,000 compounds screened, about 8,600 (12%) showed an effect of 50% or more. What follows is part of a selection rich in strong results, with near analogues and random picks from the rest.

System: Plasmodium berghei
Assay: Screen against P. berghei liver stage (PbLuc), transformed with Luciferase, at 10uM
Assay type: functional, HepG2
Settings: tested at 10 uM

Compound	INHIBITION [%]
Cn1cnnc1S(=O)(=O)C1CCN(C(=O)c2cccs2)CC1	41.8
COCC1CN(C(=O)c2ccnnc2)Cc2ncnn2C1 (centres undefined)	-41.6
CCc1c(C)nc2cc(C3CCN(Cc4ccccc4F)C3)nn2c1O (centres undefined)	85.9
Cc1ccccc1-n1cc(-c2ccnc(N3CCCC(CN)C3)n2)cn1 (centres undefined)	-29.6
Cc1ncc(C(=O)NCCNc2ncccc2C#N)s1	-0.113
Cc1noc(C)c1CN1CC[C@H]2C[C@H](c3ccncn3)O[C@@H]2C1	34.6
Cc1cc(N2CCCN3CCC[C@H]3C2)n2nc(C)c(C)c2n1	48.1
COc1cc(Cl)cc(C(=O)N2CCC3(CC2)CNC(=O)C3)c1	13.7
Cn1ccc(C(=O)N2CCCC2c2cc(CCO)[nH]n2)n1 (centres undefined)	28.69
c1cnn(Cc2cn3c(n2)CN(Cc2nccs2)CC3)c1	16.6
c1cc(C2CCN(Cc3nc(-c4ccsc4)no3)CC2)[nH]n1	8.12
CCC(CO)N(Cc1ccsc1)Cc1cccc(O)c1 (centres undefined)	-60.8
O=C(CS(=O)(=O)C1CCCC1)NC(c1ccc(F)cc1)C1CC1 (centres undefined)	-32.6
c1ccc(OCCN2CCN(c3ncnc4[nH]ccc34)CC2)cc1	35.1
Cc1ccc2c(c1)nc1n2[C@@H](CNC(=O)c2ccccn2)COC1	57
NC1CCCCN(Cc2cc(C3CCCCC3)no2)C1 (centres undefined)	57.8
CN(C)c1ncnc2c1CCN(CC1CCOCC1)CC2	64.9
CCCn1cc(C(=O)N2CCCC2(C)c2nc(C)cc(C)n2)cn1 (centres undefined)	-3.02
C=C(C)CN1CCC(n2cc(C3CCCC3)nn2)CC1	46.4
CS(=O)(=O)CCn1ccc(NC(=O)CCc2cccc(F)c2)n1	13.8
CCN(C(=O)CN1CCCC1c1ccc(F)cc1)c1ccccc1C (centres undefined)	-55.1
CCO[C@@H]1C[C@H]2CN(S(=O)(=O)c3cccs3)CCN2C1	57.1
COc1cc(N2C[C@H]3CCC[C@@H](CN4CCCC4)[C@H]3C2)ncn1	76.5
CN(Cc1ccco1)C(=O)CN1CCOC(Cn2cncn2)C1 (centres undefined)	-0.219
c1cnc(-c2nc(CN3CCCC(Cn4cncn4)C3)cs2)nc1 (centres undefined)	15.6
N#Cc1cc2c(=O)n(CC(O)Cc3ccccc3)ccc2[nH]c1=O (centres undefined)	25.9

Compound	INHIBITION [%]
O=C(c1csc(C2CC2)n1)N1CCCCC1Cn1cccn1 (centres undefined)	52.5
CCc1nc(C2CCCN2CCCS(N)(=O)=O)no1 (centres undefined)	31.9
COCC1CC2(CCN(c3cccc(C)n3)CC2)CN1C(C)C (centres undefined)	29.4
O=C(c1ccccn1)N1C[C@H]2CC[C@@H](C1)N(C(=O)Cc1cccs1)C2	4.13
O=C(CCN1CCCO1)N1CC[C@@H](c2ccc3ccccc3c2)[C@H](O)C1	8.74
CCc1nc(CN2CCCC(NCc3nc4ccccc4o3)C2)no1 (centres undefined)	-21.7
Cc1cnc(N2CCC[C@@H]3CN(S(C)(=O)=O)C[C@@H]32)nc1	29.8
N#Cc1ccc(F)c(CN(CC(=O)N2CCCC2)CC2CCCO2)c1 (centres undefined)	-13.5
NC(=O)c1cc2c(nc1Oc1cccc(CN3CCCC3)c1F)CCC2	62.1
Cc1cccc(CN2CCC(c3nnc(-c4scnc4C)o3)CC2)c1	23.4
CC(NC(=O)C1=NN(C)C(=O)CC1)c1cccc(Cl)c1 (centres undefined)	24.3
CSCCCN1CCC(c2nnc(Cn3ccnc3)n2C2CC2)CC1	-79.3
CCCn1c(C)c(CC(=O)NCCNC(C)=O)c2c1CC(C)(C)CC2=O	-4.52
COc1cccc(F)c1-c1c[nH]c(C)n1	11.8
O=C(NCC1CCC(c2ccnc3ncnn23)CC1)C1CC1 (centres undefined)	21.1
Cc1ccsc1CNCCCOc1ccccn1	-19.1
N#CCc1ccc(NC(=O)Cn2cc(I)cn2)cc1	36.6
CC(C)(C)NC(=O)CN1CCCC(c2ccc(C(=O)O)cc2)C1 (centres undefined)	26.9
Cc1csc(N2CCN(Cc3ccccn3)CC2C)n1 (centres undefined)	2.3
Nc1ncc(-c2ccc(C(F)(F)F)cc2)c(C2CCCNC2)n1 (centres undefined)	70.1
CC1(C(N)=O)CN(CC2CCOCC2)CCO1 (centres undefined)	26.3375
Cn1cc(NS(=O)(=O)c2ccc(F)c(F)c2)ccc1=O	23.5
COCC(=O)NC(Cc1cc(N(C)C)nc(C2CC2)n1)c1ccccc1 (centres undefined)	51.4
Cc1nnc2n1CCN(Cc1nc3c(F)cccc3[nH]1)C2	-43.5
Cn1cc(CN2CCCC3(CCN(C(=O)c4cnccn4)C3)C2)cn1 (centres undefined)	49.7
c1cc(CN2CCO[C@H]3[C@H](OCC4CCOCC4)CC[C@@H]32)co1	-34.9

Compound	INHIBITION [%]
O=C(C1CCC1)N1C[C@H]2CC[C@@H](C1)N(S(=O)(=O)c1ccccc1)C2	-49.3
O=c1[nH]c2c(c(=O)n1C1CCCCC1)CCC2Nc1ccccc1 (centres undefined)	-22.9
CC(C)Cc1nc(CNCc2cccc(N3CCCC3=O)c2)no1	-20.5
Cc1c(C(=O)NC2CCCOC2)nnn1-c1ccc(Cl)cc1F (centres undefined)	55.5
CC(C)n1c2ccccc2c2c1cc(C(=O)NC1CC1)n2C(=O)N(C)C	60.2
CC(C)c1nn(C)c(N(C)C)c1CNCc1ccccc1CO	-9.05
COc1cc(CN(CCCN(C)C)Cc2ccccn2)cc2c1OCO2	18.9
CC(C)(C)C(=O)NCCCn1cncn1	-21.9
N#Cc1ccc(CN2CCCC3(Cc4ccccc4CNC3=O)C2)cc1 (centres undefined)	43.3
Cc1oncc1C(=O)N1CCC2(CC1)C(c1cnn(C)c1)CC(=O)N2C (centres undefined)	-15.5
CCSc1ccccc1C(=O)N(CCOC)Cc1ccoc1	25.1
COc1ccc(CCCC(=O)N2CCCC(n3cncn3)C2)cc1 (centres undefined)	54.8
CC(C)Nc1nc2c(cc1C(=O)N(C)C)CCNCC2	-3.83
CC(C)(C)CN1CCCC(O)(CN2CCc3[nH]ncc3C2)C1=O (centres undefined)	22.6
Cc1nc(Nc2ncccn2)cc(C2CCCN2C(C)C)n1 (centres undefined)	-0.902
COc1ccc(CN(C)C(=O)CSc2nnc(N)s2)c(OC)c1OC	18.9
COCCn1cnnc1C1CCCN(c2cnccn2)C1 (centres undefined)	30.4
COc1cccc(C(=O)NS(=O)(=O)c2cncc(Br)c2)c1OC	15.1
Cc1cc2[nH]c(=O)oc2cc1S(=O)(=O)N1CCCC(N(C)C)CC1 (centres undefined)	11.6
CCC(=O)N1CCCC1c1ccsc1 (centres undefined)	50.4
Cc1cc(C)n(-c2ccc(N3CCC4(CC3)OCCO4)nc2)n1	-125
CCC(CO)N(Cc1cccs1)C(=O)CSC (centres undefined)	-36.3
O=C(c1ccoc1)N1CCCC1C1CCN(Cc2ccccc2)CC1 (centres undefined)	51.1
NC(=O)CNC(=O)c1cc(Cn2cnc3ccccc32)[nH]n1	-72.5
N#Cc1ncn(CC(=O)N2CCCC2c2cccs2)n1 (centres undefined)	23.3
CC(NC(=O)c1ccnn1C)c1ccc(OCC2CC2)c(F)c1 (centres undefined)	68.2

Compound	INHIBITION [%]
CC(C)Oc1ncccc1CNC(=O)N1CCC1c1ccccc1 (centres undefined)	52
CS(=O)(=O)N1CCCC(n2nnn(-c3ccccc3)c2=O)C1 (centres undefined)	17.55
Cc1nc(CN2CCCC2Cn2cccn2)nc2ccccc12 (centres undefined)	27.6
O=C(Cc1ccsc1)N1C[C@@H]2OCCN(CC3CC3)[C@@H]2C1	31.4
O=C(NCc1csc(Br)c1)N1CCOCC1	-6.865
Cc1nc(CN2CCCc3cc(OC(F)(F)F)ccc32)oc1C	37.9
CN(C)c1cc(CNC(=O)c2ccccc2S(C)(=O)=O)ccn1	-19.4
COCC(=O)N1CC[C@H]2O[C@@H](C)C[C@H]2C1	-1.55
Cc1cc(N(C)C)nc(C2CCCN2)n1 (centres undefined)	15.5
O=C(c1cccnc1)N1CC[C@H](OCC2CC2)[C@@H]1Cc1cccnc1	34.8
O=C(Cn1c(=O)[nH]c2cn(-c3ccccc3)c(=O)n21)NC1CCCCC1	-6.61
O=C(Cc1noc(C(=O)NCCO)n1)Nc1cccc(C(F)(F)F)c1	25.2
Cn1c(CN2CCOCC2)cc(=O)c(O)c1CN1CCOCC1	5.58
CCOc1ccc(C(=O)CCC(=O)N(C)Cc2noc(C)n2)cc1C	11.9
Cc1cnn(CC2CCCN2C(=O)c2c(C)noc2C)c1 (centres undefined)	12.7
O=C(NCCN1CCOCC1)C1=NOC2(CCN(Cc3nccs3)C2)C1 (centres undefined)	41.6
CCCc1nc(N2CCCN(c3ncccn3)CC2)c2cnn(C)c2n1	30.9
CCc1ncc(C(=O)N(C)CCc2nc3cc(OC)ccc3[nH]2)cn1	59.1
CCN(CC(C)C#N)C(=O)CNc1ccc(F)c(C)c1 (centres undefined)	-48.4
COCCn1c2c(ccc1=O)CC(NC(=O)c1cscn1)CC2 (centres undefined)	70.2
Cc1cc(NC(=O)CCn2nc(C)c3ccccc32)n(C)n1	26.7
Cc1nc(N2CCCC2)nc2c1CCN(C(=O)c1ccoc1C)CC2	3.17
O=C(COc1ccc(C(F)(F)F)cc1)N1CCOCC1c1ncon1 (centres undefined)	11.9
CN(Cc1nc(N)nc(N(C)C)n1)Cc1cccc2ccccc12	-57.5
Cc1nc(CNC(=O)NC2CCN(c3cccc(Cl)c3)C2)no1 (centres undefined)	56.3
CC(C)c1nn(C)c(Cl)c1CNCC(=O)N1CCN(C)CC1	26.4
